{"source": "PubChem BioAssay (Tox21)", "note": "“And” between values parts separate entries of the source, which are not always exact repeats. Equal values may be shown once. Inconclusive results are not listed. A call without a number means that no potency is given here. The source made the active and inactive calls. Unless noted, calls come from the whole dose curve; as a rule, active = well fitted cell-killing curve with a large enough effect in the repeat runs; inconclusive = weak or mixed curves; inactive = no such curve, though single readings can be large or run the other way.", "data": [{"molecular_target": "Peroxisome proliferator-activated receptor delta (Homo sapiens) (UniProt Q03181)", "sequence (Q03181 whole entry, looked up)": "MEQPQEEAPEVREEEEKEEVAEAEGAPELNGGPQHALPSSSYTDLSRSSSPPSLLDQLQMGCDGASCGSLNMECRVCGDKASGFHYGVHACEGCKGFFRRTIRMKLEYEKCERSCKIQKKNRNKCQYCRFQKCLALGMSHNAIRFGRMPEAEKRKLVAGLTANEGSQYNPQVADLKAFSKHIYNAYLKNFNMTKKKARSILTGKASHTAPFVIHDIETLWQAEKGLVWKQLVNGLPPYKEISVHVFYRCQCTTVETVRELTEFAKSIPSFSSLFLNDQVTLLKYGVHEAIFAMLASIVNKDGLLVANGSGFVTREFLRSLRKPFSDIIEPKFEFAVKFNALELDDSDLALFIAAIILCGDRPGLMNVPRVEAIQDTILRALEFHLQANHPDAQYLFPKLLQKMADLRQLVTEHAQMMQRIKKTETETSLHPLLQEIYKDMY", "test": "qHTS assay to identify small molecule agonists of the peroxisome proliferator-activated receptor delta (PPARd) signaling pathway (AID 743212; calls by dose curve; note: potency is the fitted concentration of half-maximal effect)", "conditions": "HEK293H PPARd-UAS-bla, beta-lactamase FRET ratio, 17 h; series mostly up to 62.6 µM", "in_short": "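Tox21 library screened in GeneBLAzer PPARd UAS-bla HEK293H cells. After compound treatment at 37 C, a FRET-based beta-lactamase substrate was applied for 2 h and fluorescence recorded.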", "values": [{"molecule": "CCCOCC(C)O", "note": "(stereo not drawn)", "Potency": "inactive"}, {"molecule": "OC1CCCCC1", "Potency": "inactive"}, {"molecule": "Nc1nc(N)c2nc(-c3ccccc3)c(N)nc2n1", "Potency": "24.5 µM (active) and 23.7 µM (active)"}, {"molecule": "CCOC(=O)CC(=O)OCC", "Potency": "inactive"}, {"molecule": "O=C(O)C1=NN(c2ccc(S(=O)(=O)O)cc2)C(=O)C1", "Potency": "inactive"}, {"molecule": "CN=C(NC#N)NCCSCc1nc[nH]c1C", "Potency": "inactive"}, {"molecule": "COCN(COC)c1nc(N(COC)COC)nc(N(COC)COC)n1", "Potency": "inactive"}, {"molecule": "CCCCC(CC)COC(=O)c1ccc(C(=O)OCC(CC)CCCC)cc1", "note": "(stereo not drawn)", "Potency": "inactive"}, {"molecule": "COC(=O)/C=C\\C(=O)OC", "Potency": "inactive"}, {"molecule": "CCc1cccc(CC)c1N", "Potency": "inactive"}]}, {"tested_on": "not listed separately", "test": "qHTS assay to identify small molecule antagonists of the peroxisome proliferator-activated receptor delta (PPARd) signaling pathway - cell viability counter screen (AID 743213); note: nearly all actives have a fitted effect of over 50% in size; note: potency is the fitted concentration of half-maximal effect", "conditions": "PPARd-bla HEK293H viability, CellTiter-Glo luminescence, 17 h; series mostly up to 62 µM", "in_short": "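CellTiter-Glo was added to PPARd-bla HEK293H wells following 17 h compound treatment in the presence of 300 nM L165041. Luminescence was recorded after 30 min at room temperature.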", "values": [{"molecule": "CCN(CC)CCNC(=O)c1ccc(N)cc1", "Potency": "inactive"}, {"molecule": "CN1Cc2c(N)cccc2C(c2ccccc2)C1", "note": "(stereo not drawn)", "Potency": "inactive"}, {"molecule": "CC(=O)OC/C=C(\\C)CCC=C(C)C", "Potency": "inactive"}, {"molecule": "OCCOCCOCCOCCOCCO", "Potency": "inactive"}, {"molecule": "NCCNCCNCCN", "Potency": "inactive"}, {"molecule": "COc1c2ccoc2cc2oc(=O)ccc12", "Potency": "inactive"}, {"molecule": "CO[Si](CCCNCCN)(OC)OC", "Potency": "inactive"}, {"molecule": "CCCOCC(C)O", "note": "(stereo not drawn)", "Potency": "inactive"}, {"molecule": "O=Cc1ccc(CO)o1", "Potency": "inactive"}, {"molecule": "COc1ccc2cc3[n+](cc2c1OC)CCc1cc2c(cc1-3)OCO2", "Potency": "inactive"}, {"molecule": "OC1CCCCC1", "Potency": "inactive"}, {"molecule": "Nc1nc(N)c2nc(-c3ccccc3)c(N)nc2n1", "Potency": "inactive"}, {"molecule": "CC(O)CNCC(C)O", "note": "(stereo not drawn)", "Potency": "inactive"}, {"molecule": "O=C(O)Cc1c[nH]c2ccccc12", "Potency": "inactive"}, {"molecule": "O=[N+]([O-])c1cc(C(F)(F)F)ccc1Cl", "Potency": "inactive"}, {"molecule": "CC/C(C)=N/O", "Potency": "inactive"}, {"molecule": "CC(C)=CCC/C(C)=C/C=O", "Potency": "inactive"}, {"molecule": "CCCCCC(C)=O", "Potency": "inactive"}, {"molecule": "CCOC(=O)CC(=O)OCC", "Potency": "inactive"}, {"molecule": "CCCCCCCCCCCCCC(=O)O", "Potency": "inactive"}, {"molecule": "C=C(C)CC(C)(C)C", "Potency": "inactive"}, {"molecule": "CCCN(CCC)C(=O)SCC", "Potency": "inactive"}, {"molecule": "NC1CCCCC1N", "note": "(stereo not drawn)", "Potency": "inactive"}, {"molecule": "O=[N+]([O-])c1ccccc1C(F)(F)F", "Potency": "inactive"}, {"molecule": "O=C(O)C1=NN(c2ccc(S(=O)(=O)O)cc2)C(=O)C1", "Potency": "inactive"}, {"molecule": "Cc1cc(C)c(O)c(C)c1", "Potency": "inactive"}, {"molecule": "O=c1n(CCCN2CCN(c3cccc(Cl)c3)CC2)nc2ccccn12", "Potency": "inactive"}, {"molecule": "CN=C(NC#N)NCCSCc1nc[nH]c1C", "Potency": "inactive"}, {"molecule": "COCN(COC)c1nc(N(COC)COC)nc(N(COC)COC)n1", "Potency": "inactive"}, {"molecule": "CCCCC(CC)COC(=O)c1ccc(C(=O)OCC(CC)CCCC)cc1", "note": "(stereo not drawn)", "Potency": "inactive"}, {"molecule": "OC[C@H]1O[C@@H](Oc2ccc(O)cc2)[C@H](O)[C@@H](O)[C@@H]1O", "Potency": "inactive"}, {"molecule": "COC(=O)/C=C\\C(=O)OC", "Potency": "inactive"}, {"molecule": "CC(C)c1ccc(C(C)C)cc1", "Potency": "inactive"}, {"molecule": "O=C(NCC1CCCCN1)c1cc(OCC(F)(F)F)ccc1OCC(F)(F)F", "note": "(stereo not drawn)", "Potency": "inactive"}, {"molecule": "CC(CN1c2ccccc2Sc2ccccc21)N(C)C", "note": "(stereo not drawn)", "Potency": "49.5 µM (active) and 24.5 µM (active)"}, {"molecule": "CCc1cccc(CC)c1N", "Potency": "inactive"}, {"molecule": "Brc1ccc(Oc2ccc(Br)cc2)cc1", "Potency": "inactive"}, {"molecule": "Clc1cccc(Cl)c1NC1=NCCN1", "Potency": "inactive"}]}]}
